Assay results taken from PubChem BioAssay (NCATS).
Inconclusive results are not listed. A number with no mark means an inactive call. Active and inactive are the calls of the source. Calls come from the whole dose curve; as a rule, active = well fitted inhibition curve with a large enough effect; inconclusive = small, poorly fitted or top-dose-only effect; inactive = flat fitted curve, though single readings scatter.

target: Ubiquitin carboxyl-terminal hydrolase 1 (Homo sapiens) (UniProt O94782); test: Inhibitors of USP1/UAF1: Pilot qHTS (AID 504865); details: purified USP1/UAF1, Ub-rhodamine cleavage fluorescence; series mostly up to 114 µM; activity change, negative = inhibition: at the top concentration; note: nearly all actives have a fitted effect of over 35% in size;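 for activity change, negative = inhibition: rhodamine fluorescence freed from ubiquitin-rhodamine substrate followed over time; top concentration of the series differs between compounds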
Description: Deubiquitinating enzymes (DUBs) are a class of enzymes that can cleave isopeptide bond formed between the C-terminal carboxylate of ubiquitin and a lysine side-chain amino group on the target protein. Among them, ubiquitin specific proteases (USPs) constitute the largest DUB family. Human USPs are emerging as promising targets for pharmacological intervention because of their connection to a number of human diseases, including prostate, colon and breast cancer (1, 2), pediatric acute lymphoblastic leukemia (3), and familial cylindromatosis (4). The advantage of inhibiting USPs lies in the potential specificity of therapeutic intervention that can lead to better efficacy and reduce nonspecific side effects.
In a collaboration between the University of Delaware and the NIH Chemical Genomics Center, a high-throughput screen assay was developed to screen for USP1/UAF1 inhibitors. This miniaturized assay has a fluorescent read-out and is used to screen the NIH Molecular Libraries Small Molecule Repository (MLSMR) in order to identify a small molecule that inhibits USP1.
NIH Chemical Genomics Center [NCGC]
NIH Molecular Libraries Probe Centers Network [MLPCN]
Assay Submitter (PI): Zhihao Zhuang, University of Delaware
1. Priolo, C., et al. (2006) The isopeptidase USP2a protects human prostate cancer from apoptosis. Cancer Res 66, 8625-8632
2. Popov, N., et al. (2007) The ubiquitin-specific protease USP28 is required for MYC stability. Nat Cell Biol 9, 765-774
3. De Pitta, C., et al. (2005) A leukemia-enriched cDNA microarray platform identifies new transcripts with relevance to the biology of pediatric acute lymphoblastic leukemia. Haematologica 90, 890-898
4. Kovalenko, A., et al. (2003) The tumour suppressor CYLD negatively regulates NF-kappaB signalling by deubiquitination. Nature 424, 801-805
3 microliters of reagents (buffer in columns 3 and 4 as negative control and 1nM USP1/UAF1 complex in columns 1, 2, and 5-48) are dispensed into Greiner black solid bottom 1536-well assay plates. Compounds are then transferred via Kalypsys pin tool equipped with 1536-pin array (10nl slotted pins, V&P Scientific, San Diego, CA). Following an incubation step of 15 min at room temperature, 1ul of Ub-Rho substrate (150nM final concentration) is added to initiate the reaction. The plates are immediately centrifuged at 1000 rpm for 15 seconds, and subsequently transferred to a ViewLux high-throughput CCD imager (PerkinElmer) wherein kinetic measurements of fluorescence are acquired using 480 nm excitation/540 nm emission filter set (6 reads every 60 seconds, see Table 1). All reagents are diluted in an assay buffer consisting of 50mM HEPES (pH 7.8), 0.5mM EDTA, 0.1 mg/ml BSA, 1mM TCEP, and 0.01% Tween-20.
% is set by controls: 0 for no effect and ±100 for the full control effect; potency is the fitted concentration of half-maximal effect.

Sequence of Ubiquitin carboxyl-terminal hydrolase 1 (Homo sapiens) (O94782 whole entry, looked up): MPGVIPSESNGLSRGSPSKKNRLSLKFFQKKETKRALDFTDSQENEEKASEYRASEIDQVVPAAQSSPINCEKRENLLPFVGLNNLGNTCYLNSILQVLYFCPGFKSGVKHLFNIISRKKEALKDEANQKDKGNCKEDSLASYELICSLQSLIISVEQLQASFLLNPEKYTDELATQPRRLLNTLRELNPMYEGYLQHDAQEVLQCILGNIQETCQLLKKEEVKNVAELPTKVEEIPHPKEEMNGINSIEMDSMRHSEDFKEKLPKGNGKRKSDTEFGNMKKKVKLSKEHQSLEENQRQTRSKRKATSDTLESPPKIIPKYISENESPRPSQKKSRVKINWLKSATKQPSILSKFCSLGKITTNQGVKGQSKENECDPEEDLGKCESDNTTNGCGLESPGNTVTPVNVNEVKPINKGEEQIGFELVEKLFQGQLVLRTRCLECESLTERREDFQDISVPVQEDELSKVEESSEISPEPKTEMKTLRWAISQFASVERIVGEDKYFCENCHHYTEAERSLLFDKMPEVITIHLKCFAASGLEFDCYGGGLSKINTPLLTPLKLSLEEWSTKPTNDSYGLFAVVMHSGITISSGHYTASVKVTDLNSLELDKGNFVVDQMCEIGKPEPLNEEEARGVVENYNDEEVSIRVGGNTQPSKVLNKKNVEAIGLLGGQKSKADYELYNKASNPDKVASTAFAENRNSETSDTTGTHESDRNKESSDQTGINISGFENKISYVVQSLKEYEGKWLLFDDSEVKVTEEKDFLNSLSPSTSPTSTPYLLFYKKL

| Structure (SMILES) | activity change, negative = inhibition | Potency |
| --- | --- | --- |
| Cc1cncc(C(=O)O)[n+]1[O-] | -7.35% | – |
| NC(=O)C1CC2(NC(=O)NC2=O)c2cc(F)ccc2O1 (stereo not given) | -3.63% | – |
| COC(=O)C1C2CC3c4[nH]c5cc(OC)ccc5c4CCN3CC2CC(OC)C1OC (stereo not given) | -7.67% | – |
| COc1cc(/C=C\C(=O)N2CCC=CC2=O)cc(OC)c1OC | -13.6% [at 54.9 µM] | – |
| CO/N=C(/C(=O)N[C@@H]1C(=O)N2C(C(=O)O)=C(CSc3cnns3)CS[C@H]12)c1csc(N)n1 | -12.8% | – |
| CC1(Cn2ccnn2)[C@H](C(=O)O)N2C(=O)C[C@H]2S1(=O)=O (stereo not given in full) | -2.98% | – |
| CCCCCOC(=O)Nc1nc(=O)n(C2O[C@H](C)[C@@H](O)[C@@H]2O)cc1F (stereo not given in full) | 3.23% | – |
| NC(=O)NC(CCC(=O)O)C(=O)O (stereo not given) | 0.183% | – |
| Cc1ccccc1N1C(=O)c2cc(N)ccc2N/C1=C\F | -2.94% | – |
| CCCC[C@H](CC)CN=C(N)NC(N)=NCCCCCCN=C(N)NC(N)=NC[C@@H](CC)CCCC | – | 28.2 µM (active) |
| OCC1O[C@H](Oc2ccc(O)cc2)C(O)C(O)C1O (stereo not given in full) | -5.49% | – |
| OCC(O)C(O)C(O)C(O)CO (stereo not given) | – | inactive |
| CC12C=CC(=O)C=C1[C@@H](F)CC1C2C(O)CC2(C)C1CC[C@]2(O)C(=O)CO (stereo not given in full) | -3.1% | – |
| O[C@@H]1[C@@H]2c3cc4c(cc3CN3CCC(=C[C@@H]1O)[C@H]23)OCO4 | -4.62% [at 54.9 µM] | – |
| C[S+](C)CC[C@H](N)C(=O)O | -3.04% | – |
| O=C(O)c1ccc(N[C@@H]2OC[C@@H](O)[C@@H](O)[C@@H]2O)cc1 | -7.23% | – |
| COc1ccc(S(=O)(=O)N2c3ccc(Cl)cc3[C@](O)(c3ccccc3Cl)[C@@H]2C(=O)N2CCC[C@H]2C(N)=O)cc1OC | -12.3% | – |
| CCOC(=O)C(CCc1ccccc1)NC(C)C(=O)N1Cc2cc(OC)c(OC)cc2CC1C(=O)O (stereo not given) | -9.88% | – |
| O=C(NC[C@@H]1CCCCN1)c1cc(OCC(F)(F)F)ccc1OCC(F)(F)F | 10.8% [at 54.9 µM] | – |
| OCC1O[C@H](O[C@H]2C(O)C(O)C(O)O[C@@H]2CO)C(O)C(O)C1O (stereo not given in full) | -4.37% | – |

| Structure (SMILES) | activity change, negative = inhibition | Potency |
| --- | --- | --- |
| Nc1nc(F)nc2c1ncn2[C@@H]1O[C@H](CO)[C@@H](O)[C@H]1O | -0.11% | – |
| O=C1Oc2ccccc2C(=O)C1C(CC(O)c1ccc(-c2ccc(Br)cc2)cc1)c1ccccc1 (stereo not given) | – | 50.1 µM (active) |
| CC[C@@H](C)C(N)C(=O)O (stereo not given in full) | -3.31% | – |
| CC1(C)SC2[C@@H](N=CN3CCCCCC3)C(=O)N2[C@H]1C(=O)O (stereo not given in full) | 2.98% | – |
| CCN(CC)C(=O)[C@@]1(c2ccccc2)C[C@@H]1CN | -3.15% | – |
| CC1CCC(C(C)C)C(O)C1 (stereo not given) | -7.5% | – |
| OCCOC[C@H]1O[C@H](OCCO)[C@H](OCCO)[C@@H](OCCO)[C@@H]1OCCO (tested in a mixture with another compound) | -5.65% | – |
| CC(C)C[C@@H](NC(=O)[C@@H](Cc1ccccc1)NC(=O)c1cnccn1)B(O)O | -1.75% | – |
| Cc1ccc(/C=C2/C(=O)C3(C)CCC2C3(C)C)cc1 (stereo not given) | -7.78% | – |
| C=CCn1c(=O)n(C2OC(CO)C(O)C2O)c2nc(N)[nH]c(=O)c21 (stereo not given) | -5.61% | – |
| O=C1[C@@H]2C[C@@H]3C[C@H]1C[C@@](O)(C3)C2 | -9.69% | – |
| O=[N+]([O-])O[C@H]1CO[C@H]2[C@@H]1OC[C@H]2O | -5.28% | – |
| C[C@@H]1CC2C3CCC4=CC(=O)C=C[C@]4(C)[C@@]3(F)[C@@H](O)C[C@]2(C)[C@@]1(O)C(=O)COC(=O)c1cccc(S(=O)(=O)O)c1 (stereo not given in full) | -11.2% | – |
| OCC1OC(O)C(O)C(O)C1O (stereo not given) | -1.02% | – |
| CC1(C)CC1C(=O)N/C(=C/CCCCSCC(N)C(=O)O)C(=O)O (stereo not given) | -5.39% | – |
| C/C1=C2/[N-]C(C(CC(N)=O)[C@@]2(C)CCC(=O)NCC(C)OP(=O)([O-])O[C@H]2[C@@H](O)[C@@H](n3cnc4cc(C)c(C)cc43)O[C@@H]2CO)[C@]2(C)N=C(/C(C)=C3N=C(/C=C4N=C1C(CCC(N)=O)C\4(C)C)[C@@H](CCC(N)=O)[C@]\3(C)CC(N)=O)[C@@H](CCC(N)=O)[C@]2(C)CC(N)=O.CC(=O)O.[Co] (stereo not given in full) | – | 56.2 µM (active) |
| CC(=O)C1(O)Cc2c(O)c3c(c(O)c2C(OC2CC(N)C(O)C(C)O2)C1)C(=O)c1c(O)cccc1C3=O (stereo not given) | – | 22.4 µM (active) |
| C[C@H](O)[C@@H]1C(=O)N2C(C(=O)O)=C(SCCN=CN)C[C@@H]12 | -1.24% [at 54.9 µM] | – |
| CC(c1ncncc1F)[C@](O)(Cn1cncn1)c1ccc(F)cc1F (stereo not given in full) | -4.08% | – |
| O=C1NC(=O)C2C3C=CC(C3)C12 (stereo not given) | 3.38% | – |
